hgDAF12 agonist: activates the H. glycines DAF-12 receptor ligand-binding domain; HEK293 GAL4-hgDAF12 UAS-luciferase reporter, agonist luminescence; normalized to butyrate control; activation, % at 6.8 µM; 370,000 tested, 1.8% active;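 active means activation above a cutoff set at the mean of all screened compounds plus 3 SD, cut at about 10% in these data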
DAX1 inh-1: inhibits human nuclear receptor DAX1 | HEK293 Gal4-DAX1 luciferase reporter, luminescence | P51843 | AID 504766 | 340,000 tested, 0.99% active | inhibition, % at 6.75 µM;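 active means inhibition above the mean over all tested compounds plus 3 SD, cut at about 4.2% in these data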;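 further: inhibition shows as a rise in luminescence from relieved DAX1 repression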
Target sequence (P51843 207-470 limits assumed): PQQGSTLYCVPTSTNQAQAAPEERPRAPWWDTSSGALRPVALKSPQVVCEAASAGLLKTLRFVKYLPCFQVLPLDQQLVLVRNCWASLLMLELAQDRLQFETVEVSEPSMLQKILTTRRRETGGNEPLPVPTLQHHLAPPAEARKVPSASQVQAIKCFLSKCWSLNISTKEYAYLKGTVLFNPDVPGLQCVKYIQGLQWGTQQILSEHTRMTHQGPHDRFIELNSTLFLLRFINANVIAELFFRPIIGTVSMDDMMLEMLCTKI
ssDAF12 agonist: activates DAF-12 receptor from parasite S. stercoralis; HEK293 ssDAF-12/GRIP1 lit1-tk-luc reporter, luminescence; % of 3 µM dafachronic acid response; activation, % at 6.8 µM; 370,000 tested, 1% active; AID 652126;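 active means activation above the mean over all tested compounds plus 3 SD, cut at about 0.9% in these data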
hcDAF12 agonist: activators of H. contortus DAF-12 nuclear receptor; AID 652067; 370,000 tested, 1.4% active; HEK293 hcDAF-12 lit1-tk-luc reporter, luminescence; 0% DMSO, 100% Δ7-dafachronic acid; activation, % at 6.8 µM;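 active means activation above the mean of all tested compounds plus 3 SD, cut at about 5.5% in these data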
DAX1 inh-2: inhibitors of DAX1 repression of SF-1 activated StAR promoter | AID 652010 | HEK293T StAR-luciferase reporter, SF-1/DAX-1 repression relief | inhibition, % at 6.8 µM | 370,000 tested, 1.1% active;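 active means inhibition above the mean over all tested compounds plus 3 SD, cut at about 3.6% in these data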;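 further: higher inhibition means more luminescence from relief of DAX-1 repression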
GAA850 FXN act: increases GAA850 frataxin promoter reporter activity; 360,000 tested, 0.56% active; activation, % at 6 µM; HEK293 lucGAA850 FXN promoter luciferase reporter, 24 h; percent of 10 µM SAHA response; AID 540364;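 active means activation above the average of all compounds screened plus 3 SD, cutoff fixed separately per campaign, cut at about 7.5% in these data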
Numbers stand for hits; . = inactive; / = no result given. Sampled rows, rich in hits. Any-hit rate of the full collection: about 4.5%.

SMILES | hgDAF12 agonist | DAX1 inh-1 | ssDAF12 agonist | hcDAF12 agonist | DAX1 inh-2 | GAA850 FXN act
Cc1nc2c(ccc3nc(NC(=O)C(c4ccccc4)c4ccccc4)sc32)s1 | . | . | 2.5 | . | . | .
O=C(NC(=S)NC1CCCC1)c1ccccc1 | 13 | . | . | . | 3.9 | .
CCc1ccc(-n2ncc(Cl)c(Oc3ccc(OC)cc3)c2=O)cc1 | . | / | . | . | / | /
O=C(Nc1nnc(-c2ccco2)s1)C1CC1 | . | . | . | . | . | .
Cc1cc2nc(-c3cccc(Br)c3)c(CC3CCCCC3)n2c(C)c1Br | . | / | 1.6 | . | . | /
CCCCNC[C@@]12CO[C@H](c3ccc(Cl)cc3)N1[C@@H](c1ccc(Cl)cc1)SC2 | . | / | . | . | . | /
COc1ccc(-n2c(SCC(=O)Nc3ccccc3-c3ccccc3)nnc2-c2ccccn2)cc1 | . | / | . | . | . | /
COc1cccc2sc3cc(C#Cc4ccccn4)ccc3c(=O)c12 | . | . | . | . | . | .
Cc1cc(C)cc(Nc2ncc3c(n2)CCCC3=O)c1 | . | . | . | . | 3.9 | .
CN(C)c1ccc(N=Nc2cccc(F)c2)cc1 | 11.0 | . | 1.4 | 5.6 | . | .
Cc1ccc2c(c1)NC(=O)C(CC(=O)NC1CCCCC1C)O2 (stereo not drawn) | . | 4.8 | . | . | . | .
CC(OC(=O)C1CCN(c2ccc(C(F)(F)F)cn2)CC1)C(=O)Nc1cccc([N+](=O)[O-])c1 (stereo not drawn) | . | . | . | . | . | .
O=C(NC1CCCCC1)C1c2ccccc2OCC(=O)N1Cc1ccco1 (stereo not drawn) | . | / | . | . | 4.4 | /
COc1ccc(S(=O)(=O)N2CCOC23CCN(S(=O)(=O)c2ccccc2)CC3)cc1 | . | 4.3 | . | . | . | .
COc1ccc(-c2nnn(CC(=O)N3CCN(c4ccc(F)cc4)CC3)n2)cc1 | . | 5.3 | . | . | . | .
CC1(C)CNC(=O)c2sc(N3CCCCC3)nc2C1 | . | 5.6 | . | . | . | .
O=C(O)COn1c(-c2ccccc2)nc2ccc(Cl)cc21 | . | . | 1.1 | . | . | .
CC1(C)CC(=O)C2=C(C1)Nc1cc3c(cc1C2c1ccc2c(c1)OCO2)OCO3 (stereo not drawn) | . | 5.3 | . | . | . | .
CC(C)C[C@@H]1COc2cc(NC3CC3)ccc2S(=O)(=O)N1 | . | / | . | . | . | /
COc1cc2c(cc1OC)-c1cc(Nc3ccccc3C)nc(=O)n1CC2 | . | . | . | . | . | .
COc1cccc(/C=N/NC(=O)C[n+]2ccccc2)c1OC | . | . | 2.3 | . | . | .
Cc1c(NC(=O)C2CCCN(S(=O)(=O)c3cccc4ccccc34)C2)c(=O)n(-c2ccccc2)n1C (stereo not drawn) | . | / | . | . | . | /
Cn1cnnc1SCC(=O)c1c[nH]c2ccccc12 | . | . | . | . | . | .
COc1cccc(C(=O)N[C@H](C(=O)N2CCC[C@H]2C(=O)NCc2ccccc2)C(C)C)c1 | . | / | . | . | . | /
Cc1ccc(S(=O)(=O)Nc2nc3ccccc3nc2NCC2CCCO2)cc1C (stereo not drawn) | . | 4.5 | . | . | . | .
SMILES | hgDAF12 agonist | DAX1 inh-1 | ssDAF12 agonist | hcDAF12 agonist | DAX1 inh-2 | GAA850 FXN act
CCCN1C=CC(=C2C(=O)c3ccccc3C2=O)C=C1 | . | . | . | . | . | .
Cc1ccc(-n2nnc(-c3cccnc3Cl)n2)cc1 | 11.6 | . | . | . | . | .
COc1ccc(C(=O)Oc2c(CN3CCOCC3)cc(Cl)c3cccnc23)cc1 | . | . | . | . | . | .
Cc1ccccc1N1CCN(C(=O)COc2cc(=O)n(C)c3ccccc23)CC1 | . | / | . | . | . | /
CC(C)c1cc(C(=O)Nc2cc(Cl)ccc2O)no1 | . | . | . | . | . | .
O=C(NCCc1ccccc1)OCc1cn(Cc2ccccc2Cl)nn1 | . | / | . | . | . | /
O=C(/C=C/Nc1ccc(Nc2ccccc2)cc1)c1cccs1 | . | . | . | . | . | .
O=C(OCc1nc2ccccc2s1)c1ccc(Br)s1 | . | . | 1.1 | . | . | .
CCCn1c(C)cc(C(=O)CN2C(=O)c3ccccc3S2(=O)=O)c1C | . | . | . | . | . | .
Cc1ccc(C(=O)N(C)[C@H]2C[C@H]3c4[nH]c5c(-c6ccc7c(c6)OCO7)cccc5c4CCN3C[C@H]2[C@H](C)O)cc1 | . | / | . | . | . | /
Cc1ccc2c(c1)NC(=O)C(CC(=O)NCCCN1CCCCC1C)O2 (stereo not drawn) | . | . | . | . | . | .
CC1Sc2ccc(C(=O)Nc3ccccc3OC(F)F)cc2NC1=O (stereo not drawn) | . | . | . | . | 4.3 | .
Cn1c2ccccc2c2cc(C(=O)N3CCN(CCO)CC3)sc21 | . | 5.4 | . | . | . | .
Clc1ccc(CN2CCN(N=Cc3ccncc3)CC2)cc1 | . | / | . | . | . | /
Cc1ccc(N/C=C/C(=O)c2ccc(C)cc2)cc1 | 13 | . | . | . | . | .
O=C(CSc1nnc(-c2ccc(F)cc2)c2ccccc12)NCC1CCCO1 (stereo not drawn) | . | . | . | . | . | 8.8
O=C(COC(=O)c1ccccc1O)NNC(=O)c1ccc(Br)cc1 | . | . | . | . | . | .
Cc1cc2ccccc2n1CCNC(=O)c1cccs1 | . | . | 1.6 | . | . | .
N#CCC[C@@H]1CC[C@]2(CCCN(C(=O)c3ccno3)C2)O1 | . | / | . | . | . | /
Cc1ccc(NC(=O)C2CC(=O)N(c3ccc4c(c3)OCCO4)C2)nc1 (stereo not drawn) | . | . | . | . | . | .
C/C(=N\NC(=O)c1cccc([N+](=O)[O-])c1)c1cccs1 | . | 4.9 | . | . | . | .
COC(=O)[C@]12C[C@H](CC(=O)NCCCCc3ccccc3)C(=O)N(CCC3=CCCCC3)C1=C[C@H](C(C)(C)C)O[C@@H]2C | . | / | . | . | . | /
O=C(COC(=O)c1ccncc1)c1ccc(Br)cc1 | . | 4.6 | . | . | . | .
OCc1ccc2c(c1)c(-c1ccc3c(c1)OCCO3)c(-c1ccccc1)n2-c1ccccc1 | . | 4.4 | . | . | . | .
O=C(CN1CCOCCOCCOCC1)Nc1ccccc1 | . | . | . | . | . | .
COc1ccc(OCc2cc(C(=O)N(C)C3CCOCC3)no2)c2ccccc12 | . | . | 1.0 | . | . | .
C=CCN1[C@H](C)COc2cccc(N3CCCC3)c2S1(=O)=O | . | / | . | . | . | /

Bioassay records as filed in PubChem BioAssay.
